Measurements from PubChem BioAssay (Tox21).
Values without a mark were called inactive. Inconclusive results are not listed. Where a call stands in place of a potency, no number is given. Activity calls are given as the source filed them. Unless noted, the call rests on the fitted dose curve; in most records, active means well fitted curve in the direction sought with a large enough effect in the repeat runs; inconclusive means weak or mixed curves; inactive means no such curve, though single readings can be large; an effect the other way counts as inactive or inconclusive.

Legend:
[1] = qHTS assay to identify small molecule antagonists of the estrogen related receptor (ERR) signaling pathway from Tox21 library - cell viability counter screen (AID 1224834); further: nearly all actives have a fitted effect of over 30% in size; further: potency means the concentration at half of the fitted maximal effect
Procedure, shortened: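 ERR cells, 2,000/well; 6 h settle at 37 C/5% CO2; pin-tool compound transfer in DMSO; 17.5 h at 37 C; CellTiter-Fluor, 30 min; fluorescence intensity.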

[2] = biological target: Luciferin 4-monooxygenase (Photinus pyralis) (UniProt P08659); test: qHTS assay to identify small molecule inhibitors of firefly luciferase (AID 1224835); further: nearly all actives have a fitted effect of over 25% in size
Procedure, shortened: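 Biochemical qHTS: compounds run as interplate titrations against purified firefly enzyme, with D-luciferin and ATP each at its KM concentration. Light output recorded by CCD imaging.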

[3] = qHTS assay to identify small molecule agonists of the constitutive androstane receptor (CAR) signaling pathway - cell viability counter screen (AID 1224836); further: nearly all actives have a fitted effect of over 45% in size
Procedure, shortened: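 HepG2 cells stably carrying hCAR and a CYP2B6-2.2kb reporter were plated 4 h, then given compounds at 15 concentrations plus PK11195 (final 0.75 uM). After 23 h at 37 C, viability was read by CellTiter-Fluor fluorescence.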

[4] = qHTS assay to identify small molecule antagonists of the constitutive androstane receptor (CAR) signaling pathway - cell viability counter screen (AID 1224837); further: nearly all actives have a fitted effect of over 45% in size
Procedure, shortened: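 Viability was measured with CellTiter-Fluor in a HepG2 line carrying stably transfected hCAR and a CYP2B6-2.2kb construct. Cells were exposed for 23 hr at 37 C to 15 compound concentrations with 50 nM CITCO as agonist.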

[5] = biological target: Nuclear receptor subfamily 1 group I member 3 (Homo sapiens) (UniProt Q14994); test: qHTS assay to identify small molecule agonists of the constitutive androstane receptor (CAR) signaling pathway (AID 1224839); further: nearly all actives have a fitted effect of over 15% in size
Procedure, shortened: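 HepG2 cells stably expressing hCAR and a CYP2B6-2.2kb luciferase reporter were treated with compounds at 15 concentrations plus 0.75 uM PK11195 (final) for 24 h at 37 C; luminescence was read after ONE-Glo addition.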

[6] = qHTS assay to identify small molecule antagonists of the estrogen related receptor signaling pathway with the pleiotropic PPARgamma coactivator (PGC) from Tox21 10K library - cell viability counter screen (AID 1224840; active means well fitted cell-killing curve with a large enough effect in the repeat runs, not every such curve was filed as active; further: nearly all actives have a fitted effect of over 40% in size)
Procedure, shortened: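 Multiplexed viability counter screen in the PGC/ERR cell line: cells treated with DMSO-dissolved compounds for 17.5 hours at 37 C, then viability measured as CellTiter-Fluor fluorescence.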

[7] = qHTS assay to identify small molecule agonists of H2AX (AID 1224845; active means well fitted activation curve with a large enough effect in the signal ratio in the repeat runs, not every such curve was filed as active; the % refers to the signal ratio; further: potency means the concentration at half of the fitted maximal effect)
Procedure, shortened: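 Wild-type CHO-K1 cells, plated overnight, exposed 3hr at 37C to 15 concentrations (0.76% DMSO final). Lysed, then HTRF anti-pH2AX (S139) cryptate and anti-H2AX-d2 antibodies, 24 hr room temperature; 665/620 nm emission read.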

[8] = qHTS assay to identify small molecule agonists of H2AX - cell viability counter screen (AID 1224847; calls by dose curve; further: top concentration of the series differs between compounds; nearly all actives have a fitted effect of over 30% in size)
Procedure, shortened: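 Wild-type CHO-K1 cells (10% FBS medium) were plated overnight at 37C, exposed to compounds at 15 concentrations for 3 hr at 37C (0.76% DMSO final), and viability was read as CellTiter-Glo luminescence after 30 min at room temperature.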

[9] = qHTS RealTime-Glo MT Cell Viability Assay in HepG2 cells - 24 hour (AID 1224867); further: nearly all actives have a fitted effect of over 50% in size
Procedure, shortened: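 Compound treatment began 5 h after plating HepG2 cells (600/well) with NanoLuc luciferase and prosubstrate. Plates stayed at 37 C for 40 h; luminescence was captured at six time points, 0 h through 40 h.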

[10] = A CellTox Green Cytotoxicity Assay to monitor cytotoxicity in HEK293 cells - 0 hour (AID 1224869); further: nearly all actives have a fitted effect of over 50% in size
Procedure, shortened: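 Cells (HEK293, 600/well) and dye reagent are dispensed together. After 5 h at 37 C, 23 nL compound is pinned in. Plates stay at 37 C for 40 h with fluorescence read at 0h, 8h, 16h, 24h, 32h and 40h.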

[11] = qHTS RealTime-Glo MT Cell Viability Assay in HepG2 cells - 40 hour (AID 1224870); further: nearly all actives have a fitted effect of over 50% in size
Procedure, shortened: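 HepG2 cells (600/well) mixed with RealTime-Glo MT reagent, settled 5 h at 37 C/5% CO2 before compound addition. Nonlytic NanoLuc luminescence from viable-cell prosubstrate reduction read repeatedly during 40 h treatment at 37 C.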

[12] = qHTS assay to identify small molecule agonists of the hypoxia (HIF-1) signaling pathway - cell viability counter screen (AID 1224844; calls by dose curve; further: nearly all actives have a fitted effect of over 50% in size)
Procedure, shortened: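 Cytotoxicity was measured in parallel with the HRE-driven beta-lactamase readout: after 17 hrs of compound exposure at 37C, HRE-bla ME-180 cells received CellTiter-Glo and luminescence was recorded 30 min later.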

[13] = biological target: Thyrotropin receptor (Homo sapiens) (UniProt P16473); test: qHTS assay to identify small molecule agonists of the thyroid stimulating hormone receptor (TSHR) signaling pathway (AID 1224843; calls by dose curve; further: nearly all actives have a fitted effect of over 45% in size)
Procedure, shortened: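 HEK293/TSHR, 800 cells/well; cpd 30 min RT; add cAMP-d2 + anti-cAMP-cryptate, 1 h RT; fluorescence read on plate reader. 15-pt titration, n=3.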

[14] = qHTS assay to identify small molecule agonists of the hypoxia (HIF-1) signaling pathway (AID 1224846; active means well fitted activation curve with a large enough effect in the signal ratio in the repeat runs, not every such curve was filed as active; the % refers to the signal ratio)
Procedure, shortened: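 Compounds from the Tox21 10K library, dissolved in DMSO, are tested for induction of a hypoxia response element–controlled beta-lactamase reporter in ME-180 cells. Exposure lasts 17 hrs at 37C after a 5 hr settling period, followed by CCF4-AM FRET substrate.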

[15] = qHTS RealTime-Glo MT Cell Viability Assay in HEK293 cells - 32 hour (AID 1224868); further: nearly all actives have a fitted effect of over 50% in size; further: potency means the concentration at half of the fitted maximal effect
Procedure, shortened: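 Quantitative high-throughput screen of the Tox21 10K library in HEK293: cells and RealTime-Glo reagents plated together, compound added at 5 h, luminescence monitored through 40 h at 37 C.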

[16] = biological target: Nuclear receptor subfamily 1 group I member 3 (Homo sapiens) (UniProt Q14994); test: qHTS assay to identify small molecule antagonists of the constitutive androstane receptor (CAR) signaling pathway (AID 1224838); further: nearly all actives have a fitted effect of over 40% in size
Procedure, shortened: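 Antagonist mode used CITCO at a final 50 nM to activate CAR in human hepatoma HepG2 cells carrying stable hCAR and a 2.2 kb CYP2B6 promoter-luciferase construct. Compounds were tested at 15 concentrations over 24 h, with luminescence as the end point.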

[17] = qHTS assay to identify small molecule antagonists of the estrogen related receptor signaling pathway with the pleiotropic PPARgamma coactivator (PGC) from Tox21 10K library (AID 1224841; call rule not given here; further: potency means the concentration at half of the fitted maximal effect)
Procedure, shortened: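 Steps: plate 2,000 PGC/ERR cells per well; incubate 6 h at 37 C with 5% CO2; transfer compounds from DMSO stocks by pin tool; incubate 18 h at 37 C; add One-Glo; measure luminescence 30 min later.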

[18] = qHTS assay to identify small molecule agonists of the estrogen related receptor signaling pathway with the pleiotropic PPARgamma coactivator (PGC) from Tox21 10K library (AID 1224842); further: nearly all actives have a fitted effect of over 15% in size
Procedure, shortened: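 PGC/ERR reporter cell line, 2,000 cells per well, incubated 6 h at 37 C before 23 nL compound in DMSO was added. After 18 h at 37 C, One-Glo luminescence read following 30 min at room temperature.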

[19] = qHTS assay to identify small molecule antagonists of the estrogen related receptor (ERR) signaling pathway from Tox21 library (AID 1224848); further: nearly all actives have a fitted effect of over 50% in size; further: potency means the concentration at half of the fitted maximal effect
Procedure, shortened: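 Compounds dissolved in DMSO are pin-transferred onto ERR reporter cells (2,000 per well) that have settled for 6 h at 37 C. Plates then incubate 18 h at 37 C before ONE-Glo luciferase reagent and a luminescence read 30 min later.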

[20] = qHTS assay to identify small molecule agonists of the estrogen related receptor (ERR) signaling pathway from Tox21 library (AID 1224849; calls by dose curve; further: nearly all actives have a fitted effect of over 15% in size); settings: ERR reporter cell line, ONE-Glo luciferase, 18 h; at 92.4 µM (top of the series) unless noted
Procedure, shortened: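 Cells carrying the ERR reporter were plated and allowed to settle for 6 h, exposed to library compounds for 18 h at 37 C, then lysed with ONE-Glo and luminescence measured.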

Sequence of Nuclear receptor subfamily 1 group I member 3 (Homo sapiens) (Q14994 whole entry, looked up): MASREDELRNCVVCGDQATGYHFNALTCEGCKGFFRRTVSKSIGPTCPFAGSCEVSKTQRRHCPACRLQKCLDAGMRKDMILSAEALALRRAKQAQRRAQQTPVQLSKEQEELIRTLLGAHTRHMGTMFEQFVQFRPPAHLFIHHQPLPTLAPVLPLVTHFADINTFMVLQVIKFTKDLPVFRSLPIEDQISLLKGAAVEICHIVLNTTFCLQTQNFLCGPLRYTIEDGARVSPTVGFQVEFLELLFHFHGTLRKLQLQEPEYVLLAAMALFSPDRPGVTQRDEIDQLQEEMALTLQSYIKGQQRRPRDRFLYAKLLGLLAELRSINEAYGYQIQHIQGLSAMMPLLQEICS
Sequence of Luciferin 4-monooxygenase (Photinus pyralis) (P08659 whole entry, looked up): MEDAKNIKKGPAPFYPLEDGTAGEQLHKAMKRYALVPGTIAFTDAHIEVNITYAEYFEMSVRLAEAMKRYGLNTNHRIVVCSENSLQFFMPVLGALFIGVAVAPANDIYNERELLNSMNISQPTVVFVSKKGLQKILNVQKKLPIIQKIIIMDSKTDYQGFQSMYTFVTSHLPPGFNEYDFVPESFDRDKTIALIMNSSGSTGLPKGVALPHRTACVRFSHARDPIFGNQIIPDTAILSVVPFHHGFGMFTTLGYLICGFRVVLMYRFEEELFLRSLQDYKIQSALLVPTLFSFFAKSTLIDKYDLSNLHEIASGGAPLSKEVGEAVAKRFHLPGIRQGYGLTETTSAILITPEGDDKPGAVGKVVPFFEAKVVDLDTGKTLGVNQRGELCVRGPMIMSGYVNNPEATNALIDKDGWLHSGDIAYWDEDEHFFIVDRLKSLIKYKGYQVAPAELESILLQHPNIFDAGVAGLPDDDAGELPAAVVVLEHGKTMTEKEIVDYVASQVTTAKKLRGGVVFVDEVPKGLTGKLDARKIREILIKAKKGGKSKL
Sequence of Thyrotropin receptor (Homo sapiens) (P16473 whole entry, looked up): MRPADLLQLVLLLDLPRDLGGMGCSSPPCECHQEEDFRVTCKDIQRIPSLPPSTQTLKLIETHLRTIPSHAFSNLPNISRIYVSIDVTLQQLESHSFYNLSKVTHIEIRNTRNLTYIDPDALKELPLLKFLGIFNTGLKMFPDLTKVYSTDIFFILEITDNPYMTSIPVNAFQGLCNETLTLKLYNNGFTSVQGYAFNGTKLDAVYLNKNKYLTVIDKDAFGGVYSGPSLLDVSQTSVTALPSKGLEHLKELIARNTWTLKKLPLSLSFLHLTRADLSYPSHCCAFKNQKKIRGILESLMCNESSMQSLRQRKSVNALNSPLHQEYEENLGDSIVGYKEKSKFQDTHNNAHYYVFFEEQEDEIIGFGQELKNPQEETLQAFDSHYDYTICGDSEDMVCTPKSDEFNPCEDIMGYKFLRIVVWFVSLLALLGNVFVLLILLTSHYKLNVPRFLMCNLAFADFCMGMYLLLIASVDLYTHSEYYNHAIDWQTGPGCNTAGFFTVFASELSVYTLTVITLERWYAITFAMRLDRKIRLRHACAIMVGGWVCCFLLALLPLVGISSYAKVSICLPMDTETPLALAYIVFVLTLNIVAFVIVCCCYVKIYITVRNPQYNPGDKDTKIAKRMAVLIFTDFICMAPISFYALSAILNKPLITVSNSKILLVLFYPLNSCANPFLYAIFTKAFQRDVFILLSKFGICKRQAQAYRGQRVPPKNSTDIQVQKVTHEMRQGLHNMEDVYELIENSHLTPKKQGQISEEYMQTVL

Compound	Potency [1]	Potency [2]	Potency [3]	Potency [4]	Potency [5]	Potency [6]	Potency [7]	Potency [8]	Potency [9]	Potency [10]	Potency [11]	Potency [12]	Potency [13]	outcome [14]	Potency [15]	Potency [16]	Potency [17]	outcome [18]	Potency [19]	activity change, positive = activation [20]
C(CCOCC1CO1)COCC1CO1 (centres undefined)	inactive	inactive	inactive	inactive	inactive	inactive	inactive	inactive	inactive	inactive	inactive	–	–	–	–	–	–	–	–	–
C#C[C@]1(O)C=C[C@H]2[C@@H]3CCC4=CC(=O)CC[C@@H]4[C@H]3CC[C@@]21CC	inactive	inactive	inactive	inactive	–	inactive	19.6 µM (active)	inactive	inactive	–	inactive	inactive	–	–	–	–	–	–	–	–
CCSC(=O)N(CC)C1CCCCC1	inactive	inactive	inactive	inactive	–	inactive	inactive	inactive	inactive	–	inactive	inactive	inactive	inactive	inactive	–	–	–	–	–
Cc1cc(C)c(C(=O)P(=O)(C(=O)c2c(C)cc(C)cc2C)c2ccccc2)c(C)c1	inactive	inactive	inactive	–	inactive	inactive	inactive	inactive	inactive	inactive	inactive	inactive	inactive	inactive	inactive	inactive	inactive	inactive	inactive	-2.99%
CCOC(=O)C1(c2ccccc2)CCN(CCc2ccc(N)cc2)CC1	inactive	inactive	inactive	–	inactive	inactive	inactive	inactive	inactive	inactive	inactive	inactive	–	inactive	inactive	inactive	–	inactive	–	-11.7% [at 42.5 µM]
Cc1nnc2n1-c1sc(CCC(=O)N3CCOCC3)cc1C(c1ccccc1Cl)=NC2	inactive	inactive	inactive	–	inactive	–	inactive	inactive	inactive	inactive	–	inactive	–	inactive	inactive	inactive	inactive	inactive	inactive	1.19% [at 42.5 µM]
CCCCOC(=O)[C@@H](C)Oc1ccc(Oc2ccc(C#N)cc2F)cc1	inactive	inactive	inactive	–	inactive	inactive	inactive	inactive	inactive	–	inactive	inactive	–	inactive	21.7 µM (active)	inactive	inactive	inactive	inactive	-5.11%
C[C@H]1CCC[C@H](O)CCCCCc2cc(O)cc(O)c2C(=O)O1	61.6 µM (active)	inactive	inactive	–	inactive	–	inactive	–	inactive	inactive	inactive	inactive	–	inactive	34.9 µM (active)	inactive	54.9 µM (active)	inactive	54.9 µM (active)	-54.5%
COCC(=O)N(c1c(C)cccc1C)N1CCOC1=O	inactive	inactive	inactive	–	inactive	inactive	inactive	inactive	inactive	inactive	inactive	inactive	–	inactive	inactive	–	inactive	inactive	–	0.713%
